# Test results from the supplement of paper PMC11417369.
# Whole data set: some 25,000 sequences, median “ln(normalized median fluorescence intensity)” near 9.7, cut for the highest 2% near 11. The list comes from a sample in which the highest values are over-represented; it also holds similar and randomly drawn sequences.
# System: PfAP2-HC AP2 domain (GST-tagged)
# Experiment: gcPBM binding intensity (ln(normalized median fluorescence intensity)); higher = stronger DNA binding
# How it was run: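 Binding of GST-tagged P. falciparum DNA-binding domains, expressed in E. coli and used at about 25 μg on average, was carried out for 1 h in 1× PBS containing 1% milk, 0.2 mg/ml BSA, 0.5% salmon testes DNA and 0.03% Triton X-100. The target was an Agilent 4 × 180k array of primer-extended double-stranded 36-bp intergenic genomic probes plus negative controls, read with Alexa488 anti-GST antibody at 488 nm. Binding intensity is the highest Masliner-normalised natural-log median intensity across replicate spots of either probe orientation.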
row,Sequence,gcPBM binding intensity (ln)
1,ATACATTCAATGAAATGTACGTTTATTTACAGAAGA [XGTACX_site2999],9.6
2,CATATATACCTATATACACACATATAGATTTATATA [CACACA_site6451],9.78
3,AAAAAAAAAATATCATGTACAAATATAATAAAATTT [XGTACX_site3896],9.79
4,TATAAATATACACCCACACACATATATAAATAAATA [CACACA_site7717],10.8
5,ATGTAACACATATTTGGTACAGATAGATAAAAGTAT [XGTACX_site8291],9.87
6,AAAAACCATTCGCACACACACATAATCTATAATATA [CACACA_site6782],11.1
7,GTTACACCAACAAACACACACACACCGACACCCAAA [CACACA_site5361],10.6
8,TTCAATTTTTTATGAACACACAAAAAAAAAAAAAAA [CACACA_site2533],9.23
9,ATCCATTATTTTTGTTGTACGGGTAACTTTAAAAAG [XGTACX_site2226],9.5
10,ATATGTACATATCTCATGCACTTAACAAAAAAAAAG [GTGCAC_site9898],9.56
11,CATAGATACATACACGCACACACATATATATATATA [CACACA_site13],10.3
12,TATGGTAAATACAACACACACACATATGTATTTATA [CACACA_site4666],10.3
13,ATGTTTTATAAAAGGCGTACACATATGCTTAAGTAA [XGTACX_site6232],9.71
14,TTTTTATTTATTAATACACACACACCCACCCACAAA [CACACA_site7965],10.4
15,CACAAACACCCAAACACACACACACCGACATACATA [CACACA_site4410],11.1
16,TTTTACCTAAATATCACACATATTTAAATATATATA [CACACA_site5597],9.57
17,AAGATAACAAGTAATCAATCTAATTATTAATTATAT [CACACA_negctrl_site1713],9.52
18,TATCCTAATGCTACCACACACACAAAAACAAATAAT [CACACA_site2609],10.7
19,TGTACATATATATAATATATATATCATCATATTTTC [CACACA_negctrl_site1750],9.69
20,ATACATATGTATATTTGTACATATTAGACAATCTTA [XGTACX_site6706],9.37
21,AAATTAATAAGTCACACACACATATATAATATATAT [CACACA_site799],10.4
22,TCATAGTATGGACACACACACACACCCATATATATA [CACACA_site5033],11.2
23,AAAAAAAAAAAAAAAAAAAAATATATATATATATAT [GTGCAC_negctrl_site426],9.47

row,Sequence,gcPBM binding intensity (ln)
1,CCCACTAAAAAACACACACACACACCCATATATATA [CACACA_site6140],11
2,TTTTACTTAAGACACACACACACAAAAAAAAAAAAA [CACACA_site6573],10.8
3,TATATATATATGTGTACACATTTGTCAGATTATATA [CACACA_site4813],9.79
4,TAAATAAATTTATACACACACACACGGATATAAATA [CACACA_site6532],10.6
5,TACACCCACCCACATACACACACATACACATATATA [CACACA_site8503],10.8
6,AAAGAAAAAAAAAACACACACACACCCATTCAATAT [CACACA_site38],11.4
7,TAATAATCCACAAGCACACACACACCCATATATATA [CACACA_site1267],10.8
8,TAATTATGCAGACACACACACACACCCAACTAAAAA [CACACA_site2569],10.4
9,TACAAAATGGGGAACACACACATATATATATATATA [CACACA_site3844],9.99
10,GTCATATTAATATGTACACACATATTTATATTTATA [CACACA_site6798],9.83
11,AAAAAAAAACAAAAAAGTACAAAATAAAAATACGTT [XGTACX_site4566],9.75
12,ATAATATATATATAAACACACAAAAAAAATTATATA [CACACA_site1534],9.86
13,TTTATTAATAAACACACACACACACCCAAAATAAAA [CACACA_site7966],11
14,ATATTATATATATACACACACACATGCATGCACATA [CACACA_site7917],10.3
15,AAATTATATACCACAGTGCAAAAGGCAGGTATACGT,9.91
16,TATAAATACATCCTATACTTCTCTTTTACAGTTTTA [CACACA_negctrl_site1283],9.62
17,ATGATTATACAAAATATACACACGTGGACACAAATA [CACACA_site8304],10.3
18,TTTATTAGTAATTATACACACATATAAAATGAATAA [CACACA_site6754],9.67
19,TTTCATTTCACAGACACACACACACCCTATATTTCC [CACACA_site3906],11.2
20,AAAAAAAAAAAAAACACACACACAAGAGTATATAAA [CACACA_site6580],11.1
21,AAATTACAAATACAAACACACAAATGTTTTTCATTC [CACACA_site3552],9.77
22,TATATATACATATACACACACACACCGATATATATA [CACACA_site8706],10.5
23,CTAGCAAATACATACACACACACACCGATACATATA [CACACA_site9164],10.7

row,Sequence,gcPBM binding intensity (ln)
1,TATATACATAGACACCCACACACAAAAAAAAAAAAA [CACACA_site8186],10.2
2,CAAATACATGGACACACACACATATACAGATATATA [CACACA_site5854],10.9
3,AAAGAACAAATAAAACATAAAATAATATATATAGAT [CACACA_negctrl_site1764],10.1
4,TATTATATAAAATATTTTATTATATCATCTTCTCTA [XGTACX_negctrl_site319],9.44
5,AAAGAAGGGAAACACACACACACACCCACAAAAAAA [CACACA_site3766],11.4
6,AAAAAAAAAAAAAACACACACACAAAATAAACAAAC [CACACA_site2720],10.8
7,TAAATAAATAAAAAAACACACATATATATATATATA [CACACA_site4029],10
8,GGGGACGCGGGTGGGGGTACTCACACTATGCAAAAT [XGTACX_site7745],9.74
9,ATATTTGTATAAATTGCACACTTTATTTTTTTTAAG [CACACA_site1558],9.61
10,TACACAAACAGACACACACACACACGCGCACAAAAA [CACACA_site7192],11
11,AAAAAAAATACATACACACACACACCCACATATATA [CACACA_site3561],10.6
12,TAAATAAATAAAAAAACACACATATAAATATAAATA [CACACA_site7815],9.93
13,TATTATTTGAGTAGTTGTACTCATTAATATATAAAA [XGTACX_site3468],9.35
14,AAACATAAGAGACACACACACATATATAAATAAATA [CACACA_site7674],10.5
15,AAAAAAAAAAGACACACACACACATACACATACATA [CACACA_site7362],11.1
16,ACCGTGGGAGGACACACACACACACGCACATATATA [CACACA_site6289],11.1
17,CTTTGTGTTAAAAGTAGTACACCAAAAATATGACTT [XGTACX_site622],9.55
18,TCTTAATTTGTTATATGTACATAATATAATTGTATA [XGTACX_site5184],9.55
19,CACGCGCCCGGACACACACACACACCCATATATATA [CACACA_site5251],11.3
20,AAAAAAAAAAAACACACACACAAATACAAATACATA [CACACA_site415],11.5
21,TTTTGTTGTATGATAATTCTTTTATCAATATGTCTT [TGCATGCA_negctrl_site567],9.63
22,ACAAATAAATAAAAAACACACACAAATAAATAAATA [CACACA_site8708],10.6
23,AATAAAAAAAAACGCACACACAAATATATTCCATTC [CACACA_site1224],10.4

row,Sequence,gcPBM binding intensity (ln)
1,AATTTGTTGAAACACACACACACATACATATATATA [CACACA_site2287],11.3
2,TTATAAATAAAAAATACACACATATATATATATATA [CACACA_site207],9.57
3,AAAAAATATGCATATACACACATATGTATAAATAAC [CACACA_site7090],10.1
4,ATATAATGAATTATTAGAAAATAAAATGAATAAAGT [CACACA_negctrl_site690],9.87
5,TACACGCATAGACACACACACACACGCATATAAATA [CACACA_site6446],11.3
6,GGTACATACAGACACACACACAAAAAAAAAAAAATA [CACACA_site6844],11.2
7,TATTTATTTATATAAACACACATAAATATAAATATA [CACACA_site6653],9.45
8,AATCACAACAGACACACACACAAAAAAAAAAAAAAA [CACACA_site1442],10.1
9,TTTCAATAATAAAAAACACACACAAAAAAAAATAAT [CACACA_site8905],11
10,TAAAAAAAAACAGAAACACACATTATTCATATATAT [CACACA_site2049],10.2
11,ATTCTATATGTTACATAAACCTATATTTTTTTTTTT [CACACA_negctrl_site860],9.58
12,AAATACTTATTCGTGGTGCAACAATTTTAAAAATTA,9.49
13,AAAATATATATAACTTGTACATATACATACGTATAT [XGTACX_site4570],9.77
14,TGGTAATACCCATACACACACACATACACATATATA [CACACA_site8877],10.3
15,AATTTTTTATTAAACACACAAACATATATATATATA [CACACA_site1937],9.66
16,TATATATATATATACACACACACACCCATATATATA [CACACA_site2538],10.4
17,AAAAAAATTTCACATTGTACTTTAATAATATACTAC [XGTACX_site7264],9.64
18,TACAATTTATGACACACACACAATAATACCTATATA [CACACA_site6704],10.3
19,TTTCTTTTTTCTGTTATTATTATAAAACGATATTTA [TGCATGCA_negctrl_site167],9.58
20,AATGTACCCACACCCACACACAAACAAATATATATA [CACACA_site2751],10.2
21,GTTATATAAAAATATTGTACATTCTATATAAAGTCA [XGTACX_site4418],9.47
22,TCTTGATCTTATATATATCTACAATATTTTATACAT [TGCATGCA_negctrl_site569],10.2
